The results in this text go back to PubChem BioAssay (NCI).

This is part of a sample that, as a whole, favours compounds with a hit. Of some 79,000 tested, about 15% had one in any assay. Unmarked numbers belong to inactive results. The source made the active and inactive calls. Rule as the data show it: active = growth inhibition above about 70%; inactive = the rest.

Test [1] in a line: NCI Yeast Anticancer Drug Screen. Data for the rad50 strain (AID 155).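 Also: 0% = growth of vehicle-only cultures of the same strain.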 Particulars: S. cerevisiae rad50 strain growth inhibition, stronger effect = higher value. The procedure, abridged:
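Readout: growth inhibition relative to vehicle-treated cultures. Compound exposure was carried out in a genetically defined yeast strain deficient in DNA damage repair.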

Test [2] is described as follows: NCI Yeast Anticancer Drug Screen. Data for the mec2-1 strain (AID 157). The note with it: S. cerevisiae mec2-1 strain, stronger effect = higher value. Summed up:
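Compounds were applied to mec2-1 yeast cells. Their growth was then compared with that of vehicle-treated cultures to give growth inhibition.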

Test [3] is described as follows: NCI Yeast Anticancer Drug Screen. Data for the cln2 rad14 strain (AID 165).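 Also: 0% = growth equal to vehicle treated cultures.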 Particulars: S. cerevisiae cln2 rad14 strain, stronger effect = higher value. The procedure, abridged:
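Strain: cln2 rad14 yeast, altered in cell cycle control and DNA damage repair. Read-out: growth inhibition vs vehicle.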

The nature of test [4]: NCI Yeast Anticancer Drug Screen. Data for the bub3 strain (AID 167). Particulars: S. cerevisiae bub3 mutant strain, stronger effect = higher value. Summed up: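 Readout: yeast growth inhibition, expressed relative to vehicle-only wells. The test organism is a mutant strain from a panel with lesions in DNA repair or checkpoint genes.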
The nature of test [5]: NCI Yeast Anticancer Drug Screen. Data for the mlh1 rad18 strain (AID 175). Particulars: S. cerevisiae mlh1 rad18 strain growth inhibition, stronger effect = higher value. Summed up: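 A repair-deficient yeast strain is exposed to test compound, and growth is scored relative to vehicle-treated controls.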
Test [6] can be described thus: NCI Yeast Anticancer Drug Screen. Data for the sgs1 mgt1 strain (AID 161).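 Also: 0% = growth of cultures given vehicle only.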 Particulars: S. cerevisiae sgs1 mgt1 strain, stronger effect = higher value. Summed up:
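Percent growth inhibition was derived by comparing compound-exposed mutant yeast with vehicle-exposed cultures. The strain carries alterations in DNA damage repair.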

The mark [7] stands for this setting: at 5.0 µM (retest, dose inferred, filed as 0.5).
Setting [8] is: at 50.0 µM (retest, dose inferred, filed as 5.0).

For the compound `CCCC(=O)Oc1ccc(-c2ccc(Br)cc2)cc1`, the growth inhibition in test [1] (setting [7]) is 4%; in test [1] (setting [8]), 93% (active); in test [1] (at 50.0 µM) it was 92.8% (active); in test [2] (setting [7]), 11%; in test [2] (setting [8]), 93% (active); in test [2] (at 50.0 µM) it was 93.6% (active). Besides, the growth inhibition was -6% in test [3] (setting [7]); 93% (active) in test [3] (setting [8]); 90.2% (active) in test [3] (at 50.0 µM); 39% in test [4] (setting [7]); 95% (active) in test [4] (setting [8]); 89.8% (active) in test [4] (at 50.0 µM). For the same compound, the growth inhibition in test [5] (setting [7]) was -7%; in test [5] (setting [8]) it was 94% (active); in test [5] (at 50.0 µM), 95.8% (active).

Turning to `Cc1cc(O)c(/C=N/c2nc(-c3cccc([N+](=O)[O-])c3)cs2)c(=O)o1`, the growth inhibition in test [1] (setting [7]) was 40%; in test [1] (setting [8]), 99% (active); in test [1] (at 50.0 µM), 37.9%; in test [2] (setting [7]), 42%; in test [2] (setting [8]) it was 100% (active); in test [2] (at 50.0 µM) it was 30%. Moreover, the growth inhibition in test [6] (setting [7]) is 52%; in test [6] (setting [8]) it was 100% (active); in test [6] (at 50.0 µM), 51.2%; in test [3] (setting [7]), 22%; in test [3] (setting [8]), 99% (active); in test [3] (at 50.0 µM), 31%. Also, the growth inhibition in test [4] (setting [7]) was 51%; in test [4] (setting [8]) it was 100% (active); in test [4] (at 50.0 µM), 37.7%; in test [5] (setting [7]), 54%; in test [5] (setting [8]), 99% (active); in test [5] (at 50.0 µM), 63.6%.

On to `Nc1c(Cl)[nH]c(C(F)(F)F)nc1=S`, for which the growth inhibition in test [1] (setting [7]) was -2%; in test [1] (setting [8]) it was -7%; in test [1] (at 50.0 µM) it was 5.2%; in test [2] (setting [7]) it was -7%; in test [2] (setting [8]), -1%; in test [2] (at 50.0 µM), -4.75%. The growth inhibition in test [6] (setting [7]) is -9%; in test [6] (setting [8]), -7%; in test [6] (at 50.0 µM) it was -2.45%; in test [3] (setting [7]) it was -7%; in test [3] (setting [8]) it was 4%; in test [3] (at 50.0 µM), 15.3%. Also, the growth inhibition in test [4] (setting [7]) is -3%; in test [4] (setting [8]), 10%; in test [4] (at 50.0 µM), -9.45%; in test [5] (setting [7]), 0%; in test [5] (setting [8]), 1%; in test [5] (at 50.0 µM), 23.3%.

On to `COc1ccc2c(c1)[n+]([O-])c(-c1ccc(C)cc1)c(N)[n+]2[O-]`, for which the growth inhibition in test [1] (setting [7]) is 17%; in test [1] (setting [8]), 98% (active); in test [1] (at 50.0 µM), 99.4% (active); in test [2] (setting [7]), 22%; in test [2] (setting [8]), 99% (active); in test [2] (at 50.0 µM) it was 99.5% (active). Besides, the growth inhibition in test [6] (setting [7]) was 38%; in test [6] (setting [8]), 100% (active); in test [6] (at 50.0 µM), 99.3% (active); in test [3] (setting [7]), 34%; in test [3] (setting [8]) it was 96% (active); in test [3] (at 50.0 µM), 98.8% (active). Also, the growth inhibition in test [4] (setting [7]) is 75% (active); in test [4] (setting [8]) it was 99% (active); in test [4] (at 50.0 µM) it was 99.4% (active); in test [5] (setting [7]), 63%; in test [5] (setting [8]), 98% (active); in test [5] (at 50.0 µM) it was 99.2% (active).

Regarding `CCCCCCCCC/C=C1\CCC(CN(C)C)C1=O` (stereo not given), the growth inhibition in test [1] (setting [7]) was -26%; in test [1] (setting [8]), 88% (active); in test [1] (at 50.0 µM), 89.4% (active); in test [2] (setting [7]), -36%; in test [2] (setting [8]), 98% (active); in test [2] (at 50.0 µM), 93% (active). The growth inhibition in test [6] (setting [7]) is -28%; in test [6] (setting [8]) it was 91% (active); in test [6] (at 50.0 µM), 90.8% (active); in test [3] (setting [7]) it was -6%; in test [3] (setting [8]) it was 96% (active); in test [3] (at 50.0 µM), 89.6% (active). The growth inhibition in test [5] (setting [7]) is -27%; in test [5] (setting [8]) it was 97% (active); in test [5] (at 50.0 µM) it was 88.8% (active).

For the compound `NC(=S)NNc1c([N+](=O)[O-])cnn(-c2ccccc2)c1=O`, the growth inhibition is 18% in test [1] (setting [7]); 30% in test [1] (setting [8]); 3.85% in test [1] (at 50.0 µM); -28% in test [2] (setting [7]); 3% in test [2] (setting [8]); 3.05% in test [2] (at 50.0 µM). Moreover, the growth inhibition was -27% in test [6] (setting [7]); -13% in test [6] (setting [8]); 9.7% in test [6] (at 50.0 µM); -9% in test [3] (setting [7]); 16% in test [3] (setting [8]); 20.3% in test [3] (at 50.0 µM). Besides, the growth inhibition in test [4] (setting [7]) is -19%; in test [4] (setting [8]), 21%; in test [4] (at 50.0 µM), -4.75%; in test [5] (setting [7]), -22%; in test [5] (setting [8]), -25%; in test [5] (at 50.0 µM), 71.2% (active).

For the compound `O=C(OCc1ccccc1)N1N=NC2C1C1CC(OCc3ccccc3)(OCc3ccccc3)C2O1` (stereo not given), the growth inhibition in test [1] (setting [7]) is 18%; in test [1] (setting [8]) it was 18%; in test [1] (at 50.0 µM), 40.1%; in test [2] (setting [7]) it was 2%; in test [2] (setting [8]) it was 2%; in test [2] (at 50.0 µM), -21.9%. The growth inhibition is 4% in test [3] (setting [7]); 4% in test [3] (setting [8]); 13.2% in test [3] (at 50.0 µM); 6% in test [4] (setting [7]); 6% in test [4] (setting [8]); 18% in test [4] (at 50.0 µM). The growth inhibition in test [5] (setting [7]) is 18%; in test [5] (setting [8]) it was 18%; in test [5] (at 50.0 µM), -22.2%.

On to `CCCCOc1ccc(CC(O)CN2CCCCC2C)cc1` (stereo not given), for which the growth inhibition in test [1] (setting [7]) is 22%; in test [1] (setting [8]) it was 49%; in test [1] (at 50.0 µM) it was 75.2% (active); in test [2] (setting [7]) it was 21%; in test [2] (setting [8]), 51%; in test [2] (at 50.0 µM), 52.5%. Also, the growth inhibition was 33% in test [6] (setting [7]); 61% in test [6] (setting [8]); 78% (active) in test [6] (at 50.0 µM); 36% in test [3] (setting [7]); 57% in test [3] (setting [8]); 73.7% (active) in test [3] (at 50.0 µM). For the same compound, the growth inhibition in test [4] (setting [7]) was 36%; in test [4] (setting [8]), 71% (active); in test [4] (at 50.0 µM) it was 85.6% (active); in test [5] (setting [7]) it was 24%; in test [5] (setting [8]), 60%; in test [5] (at 50.0 µM) it was 51%.

For `O=C(N/C(=C\c1ccccc1)C(=O)N1CCN(c2ccccc2)CC1)c1ccccc1`, the growth inhibition is -9% in test [1] (setting [7]); 6% in test [1] (setting [8]); 90.2% (active) in test [1] (at 50.0 µM); -4% in test [2] (setting [7]); -2% in test [2] (setting [8]); 93.2% (active) in test [2] (at 50.0 µM). Besides, the growth inhibition in test [6] (setting [7]) is -7%; in test [6] (setting [8]), 7%; in test [6] (at 50.0 µM), 95.3% (active); in test [3] (setting [7]), -12%; in test [3] (setting [8]), 0%; in test [3] (at 50.0 µM), 87.8% (active). The growth inhibition in test [5] (setting [7]) is 0%; in test [5] (setting [8]), 6%; in test [5] (at 50.0 µM), 91.7% (active).

As for `N#CSC#Cc1ccc(C#CSC#N)cc1`, the growth inhibition in test [1] (setting [7]) was 100% (active); in test [1] (setting [8]), 98% (active); in test [1] (at 50.0 µM) it was 30.6%; in test [2] (setting [7]), 100% (active); in test [2] (setting [8]) it was 96% (active); in test [2] (at 50.0 µM), 84.5% (active). Besides, the growth inhibition in test [3] (setting [7]) was 99% (active); in test [3] (setting [8]) it was 97% (active); in test [3] (at 50.0 µM), 87.5% (active); in test [4] (setting [7]) it was 99% (active); in test [4] (setting [8]) it was 98% (active); in test [4] (at 50.0 µM) it was 88.3% (active). Further, the growth inhibition in test [5] (setting [7]) is 100% (active); in test [5] (setting [8]) it was 98% (active); in test [5] (at 50.0 µM) it was 89.2% (active).
